# About 2,000 (36%) of roughly 5,500 compounds were called active. About 18% were inconclusive and are not listed. Some of the results follow. A number with no mark means an inactive call. Rule as the data show it: active = normalized growth mostly below about 0.91 (no sharp cut-off); inconclusive = no clear call, values can overlap the other calls; inactive = mostly above about 0.92.
# Test: chemical genetic growth profiling, strain panel (AID 1159580);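 also: tested at 20 µM; growth read once vehicle control cultures reached saturation at 30 °C; 1 = growth at the plate median or of vehicle wells; lower values mean less growth of the strain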
# Details: growth OD
# [1] = S. cerevisiae deletion strains, locus YAL013W, strain DEP1, active compounds read low
# [2] = S. cerevisiae deletion strains, locus YBR229C, strain ROT2, active compounds read low
# [3] = S. cerevisiae deletion strains, locus YDL101C, strain DUN1, active compounds read low
# [4] = S. cerevisiae deletion strains, locus YDL134C, strain PPH21, active compounds read low
# [5] = S. cerevisiae deletion strains, locus YDR150W, strain NUM1, active compounds read low
# [6] = S. cerevisiae deletion strains, locus YEL061C, strain CIN8, active compounds read low
# [7] = S. cerevisiae deletion strains, locus YGR078C, strain PAC10, active compounds read low
# [8] = S. cerevisiae deletion strains, locus YHR030C, strain SLT2, active compounds read low
# [9] = S. cerevisiae deletion strains, locus YHR087W, strain rtc3, active compounds read low
# [10] = S. cerevisiae deletion strains, locus YJR043C, strain POL32, active compounds read low
# [11] = S. cerevisiae deletion strains, locus YJR075W, strain HOC1, active compounds read low
# [12] = S. cerevisiae deletion strains, locus YLR039C, strain RIC1, active compounds read low
# [13] = S. cerevisiae deletion strains, locus YLR058C, strain SHM2 (second series), active compounds read low
# [14] = S. cerevisiae deletion strains, locus YLR085C, strain ARP6, active compounds read low
# [15] = S. cerevisiae deletion strains, locus YLR262C, strain YPT6, active compounds read low
# [16] = S. cerevisiae deletion strains, locus YML094W, strain GIM5, active compounds read low
# [17] = S. cerevisiae deletion strains, locus YMR219W, strain ESC1, active compounds read low
# [18] = S. cerevisiae deletion strains, locus YMR263W, strain SAP30, active compounds read low
# [19] = S. cerevisiae deletion strains, locus YNL153C, strain GIM3, active compounds read low
# [20] = S. cerevisiae deletion strains, locus YNL298W, strain CLA4 (second series), active compounds read low
# [21] = S. cerevisiae deletion strains, locus YNL322C, strain KRE1, active compounds read low
# [22] = S. cerevisiae deletion strains, locus YNR030W, strain Alg12, active compounds read low
# [23] = S. cerevisiae deletion strains, locus YOL006C, strain TOP1, active compounds read low
# [24] = S. cerevisiae deletion strains, locus YPL055C, strain LGE1, active compounds read low
# [25] = S. cerevisiae deletion strains, locus YPL241C, strain CIN2, active compounds read low
# [26] = S. cerevisiae deletion strains, locus YPR135W, strain CTF4, active compounds read low
# [27] = S. cerevisiae strains, strain wild type, active compounds read low
# [28] = S. cerevisiae deletion strains, locus YMR307W, strain GAS1, active compounds read low
smiles,measurement,setting,value
Cc1ccc(-c2csc(CC#N)n2)cc1C,normalized growth,[1],0.987
same,normalized growth,[2],0.961
same,normalized growth,"S. cerevisiae deletion strains, locus YCL061C, strain MRC1, active compounds read low",0.912
same,normalized growth,[3],0.963
same,normalized growth,[4],0.977
same,normalized growth,[5],0.989
same,normalized growth,[6],0.951
same,normalized growth,[7],0.951
same,normalized growth,[8],0.716
same,normalized growth,[9],0.97
same,normalized growth,[10],0.97
same,normalized growth,[11],0.914
same,normalized growth,[12],0.774 (active)
same,normalized growth,[13],0.961
same,normalized growth,[14],0.823
same,normalized growth,[15],0.78 (active)
same,normalized growth,[16],0.944
same,normalized growth,[17],0.961
same,normalized growth,[18],0.974
same,normalized growth,[19],0.929
same,normalized growth,[20],0.882
same,normalized growth,[21],0.962
same,normalized growth,[22],0.962
same,normalized growth,[23],0.758
same,normalized growth,[24],0.946
same,normalized growth,[25],0.859
same,normalized growth,[26],0.801
same,normalized growth,[27],0.969
S=c1nc2[nH]c3ccccc3c2n[nH]1,normalized growth,[1],0.98
same,normalized growth,[2],0.982
same,normalized growth,[3],0.985
same,normalized growth,[4],0.973
same,normalized growth,[5],1.01
same,normalized growth,[6],1
same,normalized growth,[7],0.976
same,normalized growth,[8],0.962
same,normalized growth,[9],1.04
same,normalized growth,[10],0.974
same,normalized growth,[11],1
same,normalized growth,[12],0.996
same,normalized growth,[13],0.99
same,normalized growth,[14],0.927
same,normalized growth,[15],0.995
same,normalized growth,[16],0.978
same,normalized growth,[17],0.994
same,normalized growth,[18],1.03
same,normalized growth,[19],0.977
same,normalized growth,[20],0.944
same,normalized growth,[21],0.991
same,normalized growth,[22],0.972
same,normalized growth,[23],1
same,normalized growth,[24],1
same,normalized growth,[25],0.974
same,normalized growth,[26],0.916
same,normalized growth,[27],0.984
CNC(=O)[C@H]1O[C@@H](n2cnc3c(NCc4cccc(I)c4)ncnc32)C(O)[C@H]1O (stereo partly drawn),normalized growth,"S. cerevisiae deletion strains, locus YAL040C, strain CLN3, active compounds read low",0.988
same,normalized growth,"S. cerevisiae deletion strains, locus YCL061C, strain MRC1 (second series), active compounds read low",0.998
same,normalized growth,"S. cerevisiae deletion strains, locus YDR363W, strain ESC2, active compounds read low",1.01
same,normalized growth,"S. cerevisiae deletion strains, locus YER002W, strain NOP16, active compounds read low",0.993
same,normalized growth,[7],1.01
same,normalized growth,[18],0.999
same,normalized growth,[28],0.992
same,normalized growth,"S. cerevisiae deletion strains, locus YNL128W, strain TEP1, active compounds read low",0.994
same,normalized growth,"S. cerevisiae deletion strains, locus YNL175C, strain NOP13, active compounds read low",1.01
same,normalized growth,"S. cerevisiae deletion strains, locus YNL197C, strain WHI3, active compounds read low",0.998
same,normalized growth,"S. cerevisiae deletion strains, locus YNL224C, strain SQS1, active compounds read low",1.02
same,normalized growth,[21],0.992
same,normalized growth,"S. cerevisiae deletion strains, locus YOR083W, strain WHI5 (second series), active compounds read low",0.991
same,normalized growth,[24],1.01
same,normalized growth,[25],1
O=C(O)c1cncc(C#Cc2ccccc2)c1,normalized growth,[1],0.982
same,normalized growth,[2],0.976
same,normalized growth,[3],0.991
same,normalized growth,[4],1.01
same,normalized growth,[5],1.01
same,normalized growth,[6],1
same,normalized growth,[7],0.957
same,normalized growth,"S. cerevisiae deletion strains, locus YGR229C, strain SMI1, active compounds read low",0.957
same,normalized growth,[8],0.956
same,normalized growth,[9],1
same,normalized growth,[10],0.957
same,normalized growth,[11],0.961
same,normalized growth,[12],0.976
same,normalized growth,[13],0.949
same,normalized growth,[14],1.04
same,normalized growth,[15],0.996
same,normalized growth,[16],1.02
same,normalized growth,[17],0.972
same,normalized growth,[18],0.981
same,normalized growth,[28],1.03
same,normalized growth,[19],0.931
same,normalized growth,[20],0.991
same,normalized growth,[21],0.971
same,normalized growth,[22],0.989
same,normalized growth,[24],1
same,normalized growth,[25],1.01
same,normalized growth,[26],0.935
O=C(Nc1cccc(C(F)(F)F)c1)c1cncc(C#Cc2ccccc2)c1,normalized growth,"S. cerevisiae deletion strains, locus YAR019C, strain CDC15, active compounds read low",0.971
same,normalized growth,"S. cerevisiae deletion strains, locus YBL105C, strain PKC1, active compounds read low",0.98
same,normalized growth,"S. cerevisiae deletion strains, locus YBR135W, strain CKS1, active compounds read low",0.983
same,normalized growth,"S. cerevisiae deletion strains, locus YBR136W, strain MEC1, active compounds read low",0.982
same,normalized growth,"S. cerevisiae deletion strains, locus YBR160W, strain CDC28, active compounds read low",0.983
same,normalized growth,"S. cerevisiae deletion strains, locus YDL017W, strain CDC7, active compounds read low",0.983
same,normalized growth,"S. cerevisiae deletion strains, locus YDL028C, strain MPS1, active compounds read low",0.978
same,normalized growth,[3],0.987
same,normalized growth,"S. cerevisiae deletion strains, locus YDL108W, strain KIN28, active compounds read low",0.984
same,normalized growth,"S. cerevisiae deletion strains, locus YDL132W, strain cdc53, active compounds read low",0.983
same,normalized growth,"S. cerevisiae deletion strains, locus YDL214C, strain PRR2, active compounds read low",0.905
same,normalized growth,"S. cerevisiae deletion strains, locus YDR052C, strain DBF4, active compounds read low",0.983
same,normalized growth,"S. cerevisiae deletion strains, locus YDR054C, strain cdc34, active compounds read low",0.963
same,normalized growth,"S. cerevisiae deletion strains, locus YDR226W, strain ADK1, active compounds read low",0.973
same,normalized growth,"S. cerevisiae deletion strains, locus YDR477W, strain SNF1, active compounds read low",0.929
same,normalized growth,"S. cerevisiae deletion strains, locus YER123W, strain YCK3, active compounds read low",0.809
same,normalized growth,"S. cerevisiae deletion strains, locus YER133W, strain GLC7, active compounds read low",0.936
same,normalized growth,"S. cerevisiae deletion strains, locus YFL009W, strain cdc4, active compounds read low",0.968
same,normalized growth,"S. cerevisiae deletion strains, locus YFL029C, strain CAK1, active compounds read low",0.97
same,normalized growth,"S. cerevisiae deletion strains, locus YFR003C, strain YPI1, active compounds read low",0.983
same,normalized growth,"S. cerevisiae deletion strains, locus YFR019W, strain FAB1, active compounds read low",0.862
same,normalized growth,"S. cerevisiae deletion strains, locus YFR028C, strain CDC14, active compounds read low",0.969
same,normalized growth,"S. cerevisiae deletion strains, locus YGR040W, strain KSS1, active compounds read low",0.89
same,normalized growth,"S. cerevisiae deletion strains, locus YGR052W, strain FMP48, active compounds read low",0.977
same,normalized growth,"S. cerevisiae deletion strains, locus YGR092W, strain DBF2, active compounds read low",0.826
same,normalized growth,[8],0.847 (active)
same,normalized growth,"S. cerevisiae deletion strains, locus YHR079C, strain IRE1, active compounds read low",0.854
same,normalized growth,"S. cerevisiae deletion strains, locus YHR082C, strain KSP1, active compounds read low",0.905
same,normalized growth,"S. cerevisiae deletion strains, locus YHR205W, strain SCH9, active compounds read low",0.776
same,normalized growth,"S. cerevisiae deletion strains, locus YIL147C, strain SLN1, active compounds read low",0.98
same,normalized growth,"S. cerevisiae deletion strains, locus YJL095W, strain BCK1, active compounds read low",0.903
same,normalized growth,"S. cerevisiae deletion strains, locus YJL128C, strain PBS2, active compounds read low",0.978
same,normalized growth,"S. cerevisiae deletion strains, locus YJL157C, strain FAR1, active compounds read low",0.878
same,normalized growth,"S. cerevisiae deletion strains, locus YJR016C, strain ILV3, active compounds read low",0.983
same,normalized growth,"S. cerevisiae deletion strains, locus YJR066W, strain TOR1 (second series), active compounds read low",0.905
same,normalized growth,"S. cerevisiae deletion strains, locus YJR066W, strain TOR1, active compounds read low",0.865
same,normalized growth,"S. cerevisiae deletion strains, locus YKL048C, strain ELM1, active compounds read low",0.877
same,normalized growth,"S. cerevisiae deletion strains, locus YKL067W, strain YNK1, active compounds read low",0.901
same,normalized growth,"S. cerevisiae deletion strains, locus YKL101W, strain HSL1, active compounds read low",0.883
same,normalized growth,"S. cerevisiae deletion strains, locus YKL193C, strain SDS22, active compounds read low",0.982
same,normalized growth,"S. cerevisiae deletion strains, locus YKL203C, strain TOR2, active compounds read low",0.937
same,normalized growth,"S. cerevisiae deletion strains, locus YLR113W, strain HOG1, active compounds read low",0.902
same,normalized growth,"S. cerevisiae deletion strains, locus YLR133W, strain CKI1, active compounds read low",0.868
same,normalized growth,"S. cerevisiae deletion strains, locus YLR403W, strain SFP1, active compounds read low",0.843
same,normalized growth,"S. cerevisiae deletion strains, locus YML070W, strain DAK1, active compounds read low",0.914
same,normalized growth,"S. cerevisiae deletion strains, locus YMR001C, strain CDC5, active compounds read low",0.98
same,normalized growth,"S. cerevisiae deletion strains, locus YMR205C, strain PFK2 (second series), active compounds read low",0.935
same,normalized growth,"S. cerevisiae deletion strains, locus YMR277W, strain FCP1, active compounds read low",0.975
same,normalized growth,"S. cerevisiae deletion strains, locus YNL006W, strain LST8, active compounds read low",0.981
same,normalized growth,"S. cerevisiae deletion strains, locus YNL020C, strain ARK1, active compounds read low",0.853
same,normalized growth,"S. cerevisiae deletion strains, locus YNL161W, strain CBK1, active compounds read low",0.985
same,normalized growth,"S. cerevisiae deletion strains, locus YNL183C, strain NPR1, active compounds read low",0.919
same,normalized growth,"S. cerevisiae deletion strains, locus YNL207W, strain RIO2, active compounds read low",0.99
same,normalized growth,"S. cerevisiae deletion strains, locus YNL222W, strain SSU72, active compounds read low",0.978
same,normalized growth,"S. cerevisiae deletion strains, locus YNL307C, strain MCK1 (second series), active compounds read low",0.77
same,normalized growth,"S. cerevisiae deletion strains, locus YOL078W, strain AVO1, active compounds read low",0.977
same,normalized growth,"S. cerevisiae deletion strains, locus YOL136C, strain PFK27, active compounds read low",0.899
same,normalized growth,"S. cerevisiae deletion strains, locus YOR061W, strain CKA2, active compounds read low",0.875
same,normalized growth,"S. cerevisiae deletion strains, locus YOR119C, strain RIO1, active compounds read low",0.977
same,normalized growth,"S. cerevisiae deletion strains, locus YOR231W, strain MKK1, active compounds read low",0.915
same,normalized growth,"S. cerevisiae deletion strains, locus YOR329C, strain SCD5, active compounds read low",0.981
same,normalized growth,"S. cerevisiae deletion strains, locus YPL031C, strain PHO85, active compounds read low",0.916
same,normalized growth,"S. cerevisiae deletion strains, locus YPL153C, strain RAD53, active compounds read low",0.921
same,normalized growth,"S. cerevisiae deletion strains, locus YPL204W, strain HRR25, active compounds read low",0.883
same,normalized growth,"S. cerevisiae deletion strains, locus YPL209C, strain IPL1, active compounds read low",0.988
same,normalized growth,"S. cerevisiae deletion strains, locus YPL256C, strain CLN2, active compounds read low",0.897
same,normalized growth,"S. cerevisiae deletion strains, locus YPR025C, strain CCL1, active compounds read low",0.977
same,normalized growth,"S. cerevisiae deletion strains, locus YPR106W, strain ISR1, active compounds read low",0.977
same,normalized growth,"S. cerevisiae deletion strains, locus YPR111W, strain DBF20, active compounds read low",0.964
same,normalized growth,"S. cerevisiae deletion strains, strain NNK1, active compounds read low",0.974
same,normalized growth,"S. cerevisiae deletion strains, strain TSCII, active compounds read low",0.989
